Screening results deposited in PubChem BioAssay by National Center for Advancing Translational Sciences (NCATS).
Compounds with a hit are over-represented: about 0.47% of the library has one in this group of screens.
N370S GC mod – qHTS Assay for Inhibitors and Activators of N370S glucocerebrosidase as a Potential Chaperone Treatment of Gaucher Disease | 330,000 compounds, 0.092% hits | Lysosomal acid glucosylceramidase (Homo sapiens), P04062 | AID 2101, 2009 | N370S GC spleen homogenate, 4MU-glucoside fluorescence | Potency, µM (series often up to 59.4 µM), without a hit: at the highest dose activity change, negative = inhibition, hits mostly inhibitors;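 note: 0% = full enzyme activity and -100% = no enzyme basal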
Eya2 phos inh – qHTS Assay for Inhibitors of the Phosphatase Activity of Eya2; Potency, µM (top dose mostly 76.9 µM), without a hit: at the top dose activity, negative = inhibition, most hits filed as inhibitors; recombinant Eya2, OMFP fluorescence dephosphorylation (OMFP is methylfluorescein phosphate); 330,000 compounds, 0.006% hits; Protein phosphatase EYA2 (Homo sapiens), O00167; note: % is set by controls: 0 for no effect and ±100 for the full control effect
Target sequence (O00167 whole entry, looked up): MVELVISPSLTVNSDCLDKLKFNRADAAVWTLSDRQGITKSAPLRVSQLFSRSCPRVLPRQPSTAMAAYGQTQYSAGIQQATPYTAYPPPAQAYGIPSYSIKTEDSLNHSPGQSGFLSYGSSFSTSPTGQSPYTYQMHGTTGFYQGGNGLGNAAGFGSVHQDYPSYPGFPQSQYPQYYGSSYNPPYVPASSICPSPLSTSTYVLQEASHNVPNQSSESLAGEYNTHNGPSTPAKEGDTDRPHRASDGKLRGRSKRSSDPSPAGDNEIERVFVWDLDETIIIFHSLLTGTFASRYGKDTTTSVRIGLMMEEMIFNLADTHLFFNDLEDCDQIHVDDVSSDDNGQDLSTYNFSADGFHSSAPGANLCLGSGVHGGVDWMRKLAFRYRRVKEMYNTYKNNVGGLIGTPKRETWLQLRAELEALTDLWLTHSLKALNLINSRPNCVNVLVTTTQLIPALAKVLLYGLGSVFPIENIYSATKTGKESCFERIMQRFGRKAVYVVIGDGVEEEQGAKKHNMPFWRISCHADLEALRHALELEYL
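Eya2 (0.2 uM) preincubated 10 min at ambient with compound, then OMFP substrate added at 50 uM; 10 min reaction in 50 mM HEPES pH 7.5, 50 mM NaCl, 5 uM MgCl2, 0.05% BSA, 1 mM DTT. Fluorescence read at Ex 485/Em 525 nm.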
AT treatment – qHTS Assay for Identifying a Potential Treatment of Ataxia-Telangiectasia; Potency, µM (highest dose often 57.5 µM), for the others: top-dose activation, hits mostly activators; 320,000 compounds, 0.19% hits; AID 485349, 2010; F2112 A-T fibroblasts, KAP-1 phosphorylation AlphaLISA; neocarzinostatin DNA damage 30 min before lysis; note: % of control where 0% means no effect; nearly all actives have a fitted effect of over 45% in size
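ATM-like activity read as KAP-1 phosphorylation via AlphaLISA donor/acceptor antibody pairs after lysis and 6 hr at 25C. Cells were ATM-null patient fibroblasts (F2112, hTERT), dosed 60 min, then exposed to the DSB inducer NCS for 30 min.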
Mito fusion yeast – qHTS Assay for Small Molecule Inhibitors of Mitochondrial Division or Activators of Mitochondrial Fusion; 320,000 compounds, 0.23% hits; S. cerevisiae fusion-defective mutant growth rescue, CellTiterGlo 48 h; Potency, µM (highest dose often 46.1 µM), inactives show top-dose growth rescue (activation), usual class: activators; note: % of control where 0% means no effect; nearly all actives have a fitted effect of over 45% in size
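Yeast fusion mutant, YPEG (non-fermentable carbon), compound, 48 h at 37C non-permissive; CellTiterGlo added, 10 min RT, luminescence read. Rescued growth = division inhibition.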
* marks the source's active call; other numbers are inactive results; ? = inconclusive; . = no result given. Calls come from the whole dose curve; as a rule, active = well fitted curve in the direction sought with a large enough effect; inconclusive = small, poorly fitted or top-dose-only effect, or another doubt; inactive = no such curve, though single readings can be large; an effect the other way counts as inactive or inconclusive. Potency is the fitted concentration of half-maximal effect.

SMILES	N370S GC mod	Eya2 phos inh	AT treatment	Mito fusion yeast
Cc1cc(C)c(S(=O)(=O)Nc2ccc3c(c2)CCC3)c(C)c1	11%	-10%	.	-27%
Nc1nc(CSc2nc3ccccc3s2)nc(Nc2ccccc2)n1	-9%	-16%	13%	14%
CCOC(=O)C1CCCN(C(=O)c2cc(Nc3ccc(OC)c(OC)c3)nc3ccccc23)C1 (stereo unspecified)	?	-3%	0%	0%
C=CCn1c(SCC(=O)N2CCc3ccccc3C2)nc2sc(CC)cc2c1=O	26%	-3%	-5%	?
Cc1ccc(OCC(=O)N2CCN(C(=O)c3ccncc3)CC2)cc1	5%	2%	0%	3%
O=C(NC(Cc1ccccc1)C(=O)N1CCCCCC1)c1ccccc1 (stereo unspecified)	4%	-3%	19%	-1%
O=C(NCc1ccc2c(c1)OCO2)c1ccc(COc2cc(Cl)ccc2Cl)o1	.	7%	2%	14µM*
COc1ccccc1NC(=S)N1CC(C)(C)C1=O	-6%	-7%	5.6µM*	-6%
Cc1ccc(C(=O)Nc2ccc(S(=O)(=O)O)c3cc(S(=O)(=O)O)cc(S(=O)(=O)O)c23)cc1NC(=O)c1cccc(NC(=O)Nc2cccc(C(=O)Nc3cc(C(=O)Nc4ccc(S(=O)(=O)O)c5cc(S(=O)(=O)O)cc(S(=O)(=O)O)c45)ccc3C)c2)c1	?	28%	.	16µM*
Cc1[nH]n(-c2ccccc2)c(=O)c1C=Nc1ccc(S(=O)(=O)Nc2nccs2)cc1	0%	4%	2%	7%
Cc1ccc(Cl)cc1N1CCN(C(=O)CSc2nnc3n2C(C)(C)Cc2ccccc2-3)CC1	?	-1%	.	16µM*
O=[N+]([O-])c1cc(S(=O)(=O)Nc2ccccc2)ccc1N1CCN(c2ccccc2)CC1	-4%	4%	-1%	20µM*
Cc1cc(C)nc(NC(=O)/C=C/c2ccccc2Cl)c1	4%	3%	1%	25µM*
CC(=O)Nc1cccc(C(=O)Nc2ccc(S(=O)(=O)N3CCCCC3)cc2)c1	?	-21%	8%	-1%
CC(=O)N1[C@@H]2CC3C4CC=C5C[C@@H](O)CC[C@]5(C)C4CC[C@]3(C)[C@@]21C(C)=O (stereo partly specified)	-3%	-8%	-12%	22µM*
N=c1c2c(ncn1Cc1ccco1)Oc1cc(O)ccc1C2c1ccccc1 (stereo unspecified)	2%	3%	16%	2%
COc1ccc2[nH]c3c(c2c1)CCN1C(=O)C(CC(=O)NCC24CC5CC(CC(C5)C2)C4)C[C@H](C(=O)N2CCCCC2)[C@@]31C (stereo partly specified)	.	10%	7%	.
CCOc1ccc(NC(=S)N(CCc2c(C)[nH]c3ccc(C)cc23)Cc2ccncc2)cc1	14µM*	3%	16%	23%
CCc1ccc(CNC(=O)CCCn2c(=O)c3cccn3c3cccnc32)cc1	2%	1%	10%	11µM*
CCOc1ccc(Cl)cc1C1=CC(=O)C[C@H](c2ccc(OC)cc2)C1	.	-32%	13%	35µM*
CC(=O)c1cccc(NC(=O)c2cnn(-c3ccccc3)c2C)c1	-1%	-12%	5%	-27%
COCCNC(=O)c1c[nH]c2ccc(S(=O)(=O)N(C)c3ccc(C)c(C)c3)cc2c1=O	-10%	-3%	7.1µM*	4%
CCN(CC(=O)Nc1c(F)cccc1F)C(=O)CCNS(=O)(=O)c1ccc(C)c(C)c1	0%	-2%	8%	0%
CCCCN(C)CCCNC(=O)c1cc(=O)[nH]c2ccc(S(=O)(=O)N3CCCCC3C)cc12 (stereo unspecified)	-11%	-5%	-1%	35µM*
FC(F)(F)c1ccc2c(c1)nc1n2CCCC1	-4%	9%	1%	-9%
SMILES	N370S GC mod	Eya2 phos inh	AT treatment	Mito fusion yeast
O=C(O)CC1NC(=S)N(c2ccccc2)C1=O (stereo unspecified)	4%	2%	2%	-8%
CC(C)CN=c1cc(-c2ccccc2)oc2ccc(Cl)cc12	-19%	0%	2%	-2%
c1csc(CNc2nc(-c3cccs3)nc3ccccc23)c1	18µM*	2%	8%	2%
O=C(Nc1cccc(Cl)c1)c1csc(-c2ccccc2)n1	16%	8%	32µM*	?
Clc1ccccc1-c1nc(NCc2cccs2)c2ccccc2n1	7.1µM*	.	.	.
O=C1C(CSCc2ccccc2)NC(=S)N1c1ccccc1 (stereo unspecified)	5%	?	35µM*	-5%
CCC(=O)c1ccc2c(c1)OCCO2	21%	-11%	10µM*	-3%
Cc1cccc(N2CCN(S(=O)(=O)c3ccc4c(c3)NC(=O)C(C)S4)CC2)c1C (stereo unspecified)	0%	5%	-16%	11µM*
O=C(CCn1c(=S)oc2ccccc21)N1CCN(c2ccc(F)cc2)CC1	10%	1%	6%	0%
C=CCn1c(SCC(=O)N2CCc3ccccc3C2)nc2sc(C)c(C)c2c1=O	?	2%	-1%	13µM*
CCOC(=O)c1cnn(-c2nc(-c3ccc(F)cc3)cs2)c1C(F)(F)F	4%	7%	21%	-3%
Cc1cc(C)nc(NC(=O)/C=C/c2ccc(Cl)cc2Cl)c1	?	9%	9%	5%
COC(=O)c1cnn(-c2ccc(C(=O)Nc3cccc(C(C)=O)c3)cc2)c1N	-1%	-14%	28µM*	3%
CSc1ccc(CN(C)CC(=O)Nc2cccc(Br)c2)cc1	8%	-12%	11%	0%
Cc1cccc(N2CCN(c3nc(C)cc(C)c3C#N)CC2C)c1 (stereo unspecified)	0%	-6%	11%	-3%
c1ccc(Nc2ccnc(Nc3ccccc3)n2)cc1	?	5%	20µM*	22%
O=C(CCOc1ccccc1)N1CCN(S(=O)(=O)c2ccccc2F)CC1	.	-1%	4%	3%
OCCCNc1nc(-c2ccc(Cl)cc2)nnc1-c1ccc(Br)cc1	?	-4%	4%	13µM*
CC(=O)c1ccc(N2CCN(c3ncccn3)CC2)cc1	-5%	-16%	6%	25µM*
Cc1ccc(C)c(N2CCN(S(=O)(=O)c3ccc4[nH]c(=O)ccc4c3)CC2)c1	-15%	14%	-10%	-1%
Cc1ccc(C(=O)Nc2cc3c(cc2N2CCCCC2)n(C)c(=O)n3C)cc1	1%	6%	-3%	?
O=C(NCc1ccc2c(c1)OCO2)c1cc(Cl)ccc1Cl	-1%	-4%	23%	0%
NC(=O)c1cc(S(=O)(=O)N2CCN(c3ccc([N+](=O)[O-])cc3)CC2)cs1	-13%	-3%	4%	1%
C=CCn1c(NS(=O)(=O)c2ccccc2)c(S(=O)(=O)c2ccc(C)cc2)c2nc3ccccc3nc21	4%	-19%	22µM*	-1%
CCCCc1cc(=O)oc2cc(OC(C)C(=O)NCCN3CCOCC3)c(Cl)cc12 (stereo unspecified)	20µM*	-6%	-3%	-3%
O=C(O)c1cc([N+](=O)[O-])ccc1NCCCc1ccccc1	1%	27%	.	8.2µM*
